This note sets out measurements from PubChem BioAssay AID488969 (Vanderbilt High Throughput Screening Facility, 2010).

Each structure is given as a SMILES string. The full ranking holds about 110,000 compounds; the median of “z-score” is about -0.1, and the highest 2% start at about 2. This excerpt belongs to a sample that is enriched for the highest values. Activity calls are given as the source filed them.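 The calls were made as follows: active = z-score in the third read window above 3 or below -3; inactive = the rest.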

The target in this experiment is Metabotropic glutamate receptor 8 (Rattus norvegicus) (UniProt P70579). The experiment is described as follows: mGluR8 Gi/Go-coupled signaling modulation – cell-based, rat, thallium flux, HTS, primary screen (AID 488969). The settings on record: HEK293 rat mGluR8, GIRK (G protein-gated inwardly rectifying potassium channel) thallium flux, FluoZin2; at 10 µM; stronger effect = higher value; submaximal glutamate (EC20) added with thallium.
Metabotropic glutamate receptor 8 (Rattus norvegicus), sequence (P70579 whole entry, looked up): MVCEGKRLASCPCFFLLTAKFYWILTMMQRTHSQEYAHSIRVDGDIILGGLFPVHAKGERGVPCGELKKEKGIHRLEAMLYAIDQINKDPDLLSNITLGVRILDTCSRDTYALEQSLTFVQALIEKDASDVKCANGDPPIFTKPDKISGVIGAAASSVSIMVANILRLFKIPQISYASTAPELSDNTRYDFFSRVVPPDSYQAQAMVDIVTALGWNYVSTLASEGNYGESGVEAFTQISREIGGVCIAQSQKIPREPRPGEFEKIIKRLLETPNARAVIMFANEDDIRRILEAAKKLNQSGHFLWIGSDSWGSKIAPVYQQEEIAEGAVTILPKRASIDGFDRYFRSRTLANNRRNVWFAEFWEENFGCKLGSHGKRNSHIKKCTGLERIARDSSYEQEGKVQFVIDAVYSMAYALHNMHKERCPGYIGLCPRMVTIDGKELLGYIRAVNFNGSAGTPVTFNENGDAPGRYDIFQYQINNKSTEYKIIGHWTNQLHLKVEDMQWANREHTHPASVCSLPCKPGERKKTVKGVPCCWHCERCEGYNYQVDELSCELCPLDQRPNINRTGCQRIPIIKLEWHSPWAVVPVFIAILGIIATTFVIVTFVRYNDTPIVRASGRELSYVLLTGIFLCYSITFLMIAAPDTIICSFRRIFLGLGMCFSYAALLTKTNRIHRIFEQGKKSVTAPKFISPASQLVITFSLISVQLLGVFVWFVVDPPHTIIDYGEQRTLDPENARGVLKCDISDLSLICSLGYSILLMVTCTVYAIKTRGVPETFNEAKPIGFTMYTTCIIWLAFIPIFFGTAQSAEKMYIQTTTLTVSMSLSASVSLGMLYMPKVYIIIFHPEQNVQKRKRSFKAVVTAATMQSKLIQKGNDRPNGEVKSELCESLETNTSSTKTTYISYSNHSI
As to `CCC(NC(=O)NC1=NCCS1)(C(F)(F)F)C(F)(F)F`, the z-score was 0.399.
Consider `COc1ccc(OC)c(-c2cc(C(=O)Nc3cc(C)on3)no2)c1`, for which the z-score turned out to be 0.941.
To `Cc1cccc(OCC(=O)Nc2ccccc2N2CCCCC2)c1` belongs 0.378; to `Cc1nnc(N/N=C/c2cc([N+](=O)[O-])c(N3CCC(C)CC3)cc2N2CCC(C)CC2)n1N`, 2.68; to `CCNc1ccc(S(=O)(=O)N(C)C)cc1NCC(=O)Nc1ccc(Br)cc1F`, -0.257.
Consider `CCC1(C)Cc2c(sc3c2c(=O)n(C)c2nnc(SCc4ccccc4)n32)CO1` (centres undefined), for which the z-score is -0.196.
`CSc1nc(N2CCCC2)c2c(c1C#N)CC(C)(C)OC2` yielded a z-score of -0.933.
Turning to `COc1ccccc1NC(=S)NCc1ccc2c(c1)OCO2`, the z-score came out at -0.0224.
With `Cc1ccn2c(C(=O)N/N=C/c3ccc(CNC(=O)C(=O)Nc4ccc(C)c(C)c4)o3)c(C)nc2c1` the figure was 0.623; with `O=C(CSC1=Nc2ccccc2C2=NC(c3ccccc3)C(=O)N12)NCC1CCCO1` (centres undefined), 2.65.
In turn, `COC(=O)c1ccc2nc(Nc3nc4c(F)cc(F)cc4s3)sc2c1` yielded a z-score of 1.56.
With `COc1ccc(-c2nc(CS(=O)(=O)CC(=O)NCCc3cc(OC)ccc3OC)c(C)o2)cc1` the figure was -0.299.
Compound `O=C(/C=C/c1c(Cl)cccc1Cl)N1CCN(c2ncccn2)CC1` returned a z-score of -0.303.
To `Cc1ccccc1OCc1nnc(SCC(=O)N2CCc3ccccc32)n1C` belongs -0.183.
To `CC(C)OCCCNC(=O)c1cccc(NC(=O)c2ccccc2)c1` belongs 2.99.
To `Cc1ccc(S(=O)(=O)N2CCCCC2)cc1NC(=O)COC(=O)c1cc[n+]([O-])cc1` belongs -0.223.
The compound `CC(C)(C)C(=O)Nc1ccc(-c2cn3ccsc3n2)cc1` yielded a z-score of -1.44.
To `C/C(=N\NC(=O)c1c(Cl)c(C)nn1C)c1ccc(NC(=O)COc2ccc(Cl)cc2C)cc1` belongs 0.132; to `COC(=O)c1ccccc1NC(=S)NC(=O)COc1ccc(C)cc1`, 2.28.
With `Cc1noc(C)c1CSCC(=O)NC1=NCCS1` the figure was -0.333.
To `Cc1nnc(SCC(=O)NCc2ccco2)n1-c1ccccc1` belongs -0.0052.
Compound `COc1ccc(CCNC(=O)c2sc3ccccc3c2Cl)cc1OC` registered a z-score of -0.565.
With `COc1cc(/C=N/O)cc(Br)c1OCC(=O)NCc1ccccc1` the figure was 0.215; with `COc1cc(C(=S)N2CCCC2)cc(OC)c1O`, 0.304; with `CC(=O)NC1(c2nnnn2CCOC(=O)Nc2ccc(Cl)cc2)CCCCC1`, 0.0804.
To `O=[N+]([O-])c1ccccc1N/N=C/c1cc2ccccc2nc1Cl` belongs -0.459; to `S=C(Nc1ccc(Cl)cc1)c1nc2ccccc2[nH]1`, 6.95 (active); to `Cn1nnc(NC(=O)CSc2nnnn2-c2ccc(F)cc2)n1`, 0.0243.
With `COc1cc(C(=S)N2CCCC2)ccc1O` the figure was 0.115; with `COc1cccc(N2CCN(Cc3nc(N)nc(Nc4ccccc4OC)n3)CC2)c1`, -0.203; with `CCC(C)NC(=O)C1CCN(c2nc(OC)nc(OC)n2)CC1` (centres undefined), 0.12.
Regarding `CCOc1ccc(OCCOCCNCCOC)cc1`, the z-score is 0.0989.
With `CC(/C=N/n1c(-c2ccco2)n[nH]c1=S)=C\c1ccccc1` the figure was 5.91 (active); with `O=C(c1ccc(Cn2c(=O)[nH]c3ccccc3c2=O)cc1)N1CCN(c2ccc(Cl)cc2)CC1`, -0.127.
With `O=S(=O)(NCc1cccnc1)c1cccc2cccnc12` the figure was -0.0796; with `Cn1c(C(C(=O)NCC2CCCO2)N(C(=O)Cn2nnc3ccccc32)C2CCCCC2)nc2ccccc21` (centres undefined), -0.0111.
With `CC(C)(NC(=O)N1CCOCC1)c1cccc(C(C)(C)NC(=O)N2CCOCC2)c1` the figure was -0.126; with `COc1cccc(C2c3c(oc4ccc(F)cc4c3=O)C(=O)N2CCN2CCOCC2)c1OC` (centres undefined), -0.574; with `CC/C(=N\NC(=O)c1ccccc1Cl)c1ccc(Br)s1`, 0.216.
`CC(=O)Nc1ccc(S(=O)(=O)N(C)CC(=O)OCC(=O)Nc2cccnc2Cl)cc1` yielded a z-score of -0.172.
With `COC(=O)c1c(NC(=O)c2ccccc2N(C)S(=O)(=O)c2ccccc2)sc2c1CCCC2` the figure was -0.215; with `Cc1ccc(NC2=C(CC(=O)O)C(c3ccccc3)N(c3ccc(C)cc3)C2=O)cc1` (centres undefined), -0.426.
In the case of `Cc1ccc(C)c(N2CCN(c3ccc(N4C(=O)COCC4=O)cc3[N+](=O)[O-])CC2)c1`, the z-score was determined as -0.128.
With `CN(C)CCCOC(=O)c1ccc(Cl)cc1Cl` the figure was 0.77.
As to `CCC1CCCCN1CCCn1c(=S)[nH]c2ccccc2c1=O` (centres undefined), the z-score is 7.04 (active).
To `C1CCCC(N2CCNCC2)CC1` belongs 0.33.
To `COc1cc(/C=C(\C#N)C(N)=O)ccc1OS(=O)(=O)c1ccc(C)cc1` belongs -0.309.
To `CCCCN(CCCC)C(=S)NC(=O)c1ccccc1Cl` belongs -0.755.
As for `O=C(CSc1nc(-c2ccc(F)cc2)cc(C(F)(F)F)n1)NCCN1CCOCC1`, the z-score stood at 0.00416.
Compound `CCN(CC)C(=O)COc1ccc2oc(C)c(C(=O)OC(C)C)c2c1` gave a z-score of -0.537.
With `CCOC(=O)C1C(=O)C=C(/C=C/c2ccccc2)CC1c1ccc(Cl)cc1` (centres undefined) the figure was -0.123; with `O=c1[nH]cnc2c1sc1nc(-c3ccccc3)c3c(c12)CCCC3`, 0.204; with `Cc1c(C(=O)NCc2cccnc2)oc2ccc(S(=O)(=O)N3CCCCC3)cc12`, 1.3.
To `N#Cc1c2n(c3c(=S)nc[nH]c13)CCCCC2` belongs 2.2; to `CCc1cc2c(N[C@@H](C)C(=O)O)ncnc2s1`, 0.00833; to `CC(C)CCn1c(Oc2ccccc2Cl)nc2c1c(=O)n(C)c(=O)n2C`, -0.1.
With `CCOc1ccc(/C=N/NC(=O)c2ccccc2NC(=O)c2ccc(OC)cc2)cc1` the figure was -0.0531.
For `Cc1cc([N+](=O)[O-])ccc1-c1ccc(C2Nc3ccccc3C(=O)N2O)o1` (centres undefined), the z-score was 3.53 (active).
As to `O=C(CCC(=O)c1ccc(F)cc1)Nc1ccccc1Cl`, the z-score is 0.266.
Compound `CC(Oc1cccc(Cl)c1)C(=O)Nc1ccc([N+](=O)[O-])cn1` (centres undefined) returned a z-score of -0.576.
In turn, `O=C(COc1ccccc1)Nc1ccc([N+](=O)[O-])cc1` displayed a z-score of 0.423.
With `CC(=O)Nc1ccc(NC(=S)Nc2ccccc2)cc1` the figure was -0.0688.
For the compound `O=C(Cc1ccc(Cl)cc1)NC(=S)Nc1ccccc1N1CCOCC1`, the z-score was 0.883.
To `O=c1cc(CN2CCN(CCO)CC2)c2cc3c(cc2o1)CCC3` belongs 0.804; to `COCc1nnc(NC(=O)CCSc2ccccc2)s1`, -0.0854.
To `CCc1ccc2c(c1)C1(NN=C(c3ccc(C)cc3)S1)C(=O)N2` (centres undefined) belongs 3.15 (active); to `O=c1[nH]cnc2c1sc1nc3c(c(-c4ccc(Cl)cc4)c12)CCC3`, -0.722; to `O=C(Nc1ccc2oc(-c3cccnc3)nc2c1)c1ccco1`, -0.851.
With `CN(c1ccccc1C(=O)Nc1cccc(Cl)c1Cl)S(C)(=O)=O` the figure was 0.0249; with `Cc1sc2ncnc(SCC(=O)c3ccc(Cl)s3)c2c1C`, 1.06.
`CCc1nnc(NC(=O)c2cc(S(=O)(=O)N3CCN(c4ccccc4)CC3)ccc2Cl)s1` came in with a z-score of -0.438.
Take `O=C(CCC(=O)Nc1ccccc1)NNC(=O)COc1ccccc1`: the z-score was -0.00186.
Turning to `CN(C)C(=O)c1snnc1-c1ccccc1`, the z-score was -0.386.
To `COc1ccccc1OCCOc1ccc(C(=O)c2ccccc2)cc1` belongs 1.04.
With `CSc1nnc(-c2cc3c(s2)-c2ccccc2CC3)o1` the figure was 0.0264; with `Cc1csc(SCC(=O)NCc2cccs2)n1`, 0.824; with `O=C(Nc1ccc2nc3n(c(=O)c2c1)CCCC3)c1ccccc1[N+](=O)[O-]`, -0.424.
To `Clc1ccc(Cc2ccc(Cl)nn2)c(Cl)c1` belongs -0.119; to `O=C(NCc1ccc2c(c1)OCO2)C1CC(c2ccccc2O)=NO1` (centres undefined), 0.36.
As to `O=C(c1ccccc1-c1ccccc1)N1CCN(c2ccccn2)CC1`, the z-score worked out at -0.0481.
To `CCn1c(NC(=O)Nc2cccc(C)c2C)cc2sccc21` belongs 3.12 (active).
With `O=c1oc2ccccc2cc1-c1csc(Nc2nc3c(F)cccc3s2)n1` the figure was 0.848; with `CCOC(=O)c1c(CN2CCOCC2)n(-c2ccccc2)c2cc(Br)c(O)c(CN(C)C)c12`, -0.781.
To `O=S(=O)(NCc1ccccc1)c1ccc(Cl)cc1` belongs 2.77; to `CCOc1cc(C=O)c(Br)cc1OC1CCCC1`, 0.0863.
`CCCSc1cc(NCCOC(C)=O)c([N+](=O)[O-])c2nonc12` gave a z-score of 2.48.
The compound `CCOc1ccc2nc(/N=C/c3nc(-c4ccc(Br)cc4)oc3O)sc2c1` registered a z-score of 0.754.
To `COc1cc(CC(=O)Nc2ccc3nc(C)sc3c2)cc(OC)c1OC` belongs -0.158; to `CC(C)=C1SC(N2CCCCC2)=NC1=O`, 1.93.
With `Clc1cccc(Cl)c1CO/N=C/c1c(-c2ccccc2)nc2n1CCS2` the figure was -0.177.
The compound `CSc1nc(C)cc(C)c1S(=O)(=O)c1ccccc1C` had a z-score of -0.374.
To `CCOC(=O)c1sc(NN=C(C(=O)OC)C(=O)OC)c(C(=O)OCC)c1C` belongs 2.57; to `C=C(C)C1CC=C(C)/C(=N/NC(=O)COc2cccc3ccccc23)C1` (centres undefined), 0.0808; to `CCCS(=O)(=O)N1CCCC(c2nc(-c3ccc(OC)cc3)no2)C1` (centres undefined), 0.0798.
Compound `Cc1cccc(OCC(=O)Nc2nc3ccc([N+](=O)[O-])cc3s2)c1` returned a z-score of 2.05.
With `COc1ccc(OCC(=O)NC(=S)Nc2ccc(N3CCOCC3)c(Cl)c2)cc1` the figure was 2.19; with `COc1cc2c(cc1NC(=O)Nc1cccc(C)c1)oc1ccccc12`, 2.68.
The compound `Cc1ccc(S(=O)(=O)Nc2ccccc2-c2ccccc2NS(=O)(=O)c2ccc(C)cc2)cc1` had a z-score of -0.159.
With `CCCc1nc(NCC2CCCO2)c2nnn(Cc3ccccc3)c2n1` (centres undefined) the figure was -0.932; with `COc1ccc(-c2cc(C(F)F)n3ncc(C(=O)N4CCN(C)CC4)c3n2)cc1`, -0.201; with `CN(C)S(=O)(=O)c1cccc(NC(=S)Nc2cc(Cl)cc(Cl)c2)c1`, 8 (active).
With `CSc1ccccc1NC(=O)Nc1ccc(Cl)cc1`, the z-score was 6.38 (active).
For `Cc1cccc(C(=O)NC(=S)NNC(=O)c2ccc(Cl)cc2)c1`, the z-score was 6.22 (active).
To `O=S(=O)(NCc1ccccn1)c1ccccc1` belongs -0.362.
To `COc1cc(N)ccc1NC(=O)c1cccs1` belongs -0.15; to `N#C/C(=C\c1c(N2CCC(C(N)=O)CC2)nc2ccccn2c1=O)C(=O)NCc1ccco1`, -0.0915; to `O=C(Nc1ccc(CN2CCOCC2)cc1)c1cc2ccccc2o1`, 0.834.
To `CC(C)COP(=O)(c1ccc(N(C)C)cc1)C(Nc1ccccc1)c1ccccc1` (centres undefined) belongs -0.803; to `Cc1ccc(C)c(NC(=S)N2CCC(c3nc4ccccc4s3)CC2)c1`, 0.656.
